GAA glycogen: inhibitors or activators of human alpha-glucosidase glycogen cleavage | recombinant GAA, glycogen substrate, Amplex Red glucose oxidase fluorescence | Potency, µM (doses to about 76.4 µM), for inactives: at the top dose activity change, negative = inhibition, hits mostly inhibitors | 0.38% of 300,000 active | AID 2100;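 note: potency is the fitted concentration of half-maximal effect; 0% = full enzyme reaction and -100% = no-enzyme basal signal; the screen sought inhibitors and activators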
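Recombinant enzyme (4 nM final) with compounds titrated up to 77 uM and bovine liver glycogen (30 ug) in citrate pH 5.0, 0.01% Tween-20, 37 C 40 min. Released glucose detected by Amplex Red/glucose oxidase (Ex 573/Em 610); AC50 from Hill fits.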
aGlu spleen mod: lysosomal alpha-glucosidase (human) modulation; P10253; human spleen homogenate, 4-MU-alpha-glucoside fluorescence; Potency, µM (series often up to 79.9 µM), inactives show at the top dose activity change, negative = inhibition, hits mostly inhibitors; 0.006% of 240,000 active; AID 2112;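 note: potency is the fitted concentration of half-maximal effect; 0% = enzyme with vehicle and -100% = no enzyme basal signal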
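Human spleen homogenate (1 ug) with 4-methylumbelliferyl-alpha-D-glucopyranoside (1 mM final) in 50 mM citrate/phosphate pH 5.0, 0.01% Tween-20; 40 min at 37 C. Stopped at pH 10; 4-MU fluorescence Ex 365/Em 440 nm; AC50 by Hill fit.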
GAA inh: inhibitors of human lysosomal alpha-glucosidase; purified human GAA, 4-MU-alpha-glucoside fluorescence; 0.005% of 200,000 active; AID 1466; P10253; Potency, µM (titrated, usually from 76.9 µM), for inactives: at the top dose activity change, negative = inhibition, usual class: inhibitors;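 note: potency is the fitted concentration of half-maximal effect; plate controls were uninhibited enzyme wells for no effect and no-enzyme background for full effect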
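Endpoint fluorogenic read: 20 min room-temperature reaction of 4 nM human alpha-glucosidase with 400 uM 4-methylumbelliferyl-alpha-D-pyranoside, pH 5.0, quenched with 1M NaOH/1M glycine pH 10. AC50 from Hill modeling.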
GLA spleen mod: inhibits or activates alpha-galactosidase in human spleen homogenate. P06280. human spleen homogenate, 4MU-alpha-Gal fluorescence, 40 min. Potency, µM (series often up to 80 µM), for inactives: at the highest dose activity change, negative = inhibition, actives largely listed as inhibitors. 0.008% of 240,000 active;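 note: potency is the fitted concentration of half-maximal effect; 0% = enzyme with vehicle and -100% = no enzyme basal signal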
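Fluorogenic readout (Ex 365/Em 440 nm) of 4-methylumbelliferone released from 1 mM 4-MU-alpha-galactoside by spleen homogenate, 40 min at 37C, pH 5.0. Data normalized to no-enzyme and enzyme controls; Hill-equation AC50 from compound titrations.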
GLA inh pH 4.5: inhibitors of human alpha-galactosidase A at pH 4.5. 230,000 tested, under 10 active. P06280. activity change, negative = inhibition, % at 105 µM. purified enzyme, 4-MU-alpha-Gal fluorescence, pH 4.5;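 note: 0% = full activity with enzyme and -100% = basal without enzyme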
Target sequence (P06280 whole entry, looked up): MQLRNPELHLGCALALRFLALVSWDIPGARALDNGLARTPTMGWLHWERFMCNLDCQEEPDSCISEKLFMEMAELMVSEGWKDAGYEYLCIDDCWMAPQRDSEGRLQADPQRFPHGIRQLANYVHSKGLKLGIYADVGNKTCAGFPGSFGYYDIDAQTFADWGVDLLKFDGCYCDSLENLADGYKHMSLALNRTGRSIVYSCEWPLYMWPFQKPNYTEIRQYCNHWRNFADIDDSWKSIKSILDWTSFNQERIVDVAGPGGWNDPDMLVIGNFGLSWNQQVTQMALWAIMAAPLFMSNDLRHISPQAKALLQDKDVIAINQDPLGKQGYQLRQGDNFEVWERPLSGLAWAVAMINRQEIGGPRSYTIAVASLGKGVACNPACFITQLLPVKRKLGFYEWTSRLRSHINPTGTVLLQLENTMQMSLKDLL
* = called active by the depositor; ? = inconclusive; / = no result shown; [ ] = dose if it differs, or a comment. Only some compounds are listed: those with a hit (about 0.4% of all), similar ones and a draw of the others. Calls come from the whole dose curve; as a rule, active = well fitted curve in the direction sought with a large enough effect; inconclusive = small, poorly fitted or top-dose-only effect, or another doubt; inactive = no such curve, though single readings can be large; an effect the other way counts as inactive or inconclusive.

SMILES	GAA glycogen	aGlu spleen mod	GAA inh	GLA spleen mod	GLA inh pH 4.5
c1ccc(-c2nc3cnccn3c2Nc2ccc3c(c2)OCCO3)cc1	?	-1%	-4%	-1%	-4
c1ccc(-c2nc3ccccn3c2NCc2ccc3c(c2)OCO3)cc1	25µM*	6%	8%	12%	-28
CC(=O)c1sc(NS(=O)(=O)c2ccc(C)cc2)nc1C	-2%	-8%	6%	0%	-3
O=C(N/N=C/c1ccncc1)c1nc(-c2ccccc2)n2c1CCCCC2	-1%	1%	-6%	5%	-5
Cc1ccc(NC(=O)C2CCCN(S(=O)(=O)c3c(C)noc3C)C2)cc1F (stereo not given)	5%	-3%	-17%	-3%	-8
COC(=O)c1ccccc1NS(=O)(=O)c1ccc(Cl)nc1	1%	-4%	3%	0%	-2
COc1ccc(S(=O)(=O)Nc2cc3c(cc2NCc2ccccc2)n(C)c(=O)n3C)cc1	10µM*	/	/	/	/
Cc1ccc(/C=N/c2sc3c(c2C#N)CCC3)s1	28µM*	-3%	6%	0%	-1
COc1cc(C(C)=O)ccc1Oc1ncnc2c1cnn2-c1ccc(F)cc1	9%	0%	1%	4%	2
Cc1ccc(N2C(=O)C(Cl)=C(Nc3c(C)n(C)n(-c4ccccc4)c3=O)C2=O)cc1	25µM*	-9%	-5%	-20%	1
N#Cc1c(/N=C/c2ccco2)sc2c1CCC2	22µM*	4%	-10%	-16%	-3
O=C(NNc1ccc(C2CCCCC2)cc1)C(O)(c1ccccc1)c1cccs1 (stereo not given)	20µM*	-15%	-14%	6%	-9
COCCNC(=S)N/N=C/c1ccc(N2CCOCC2)cc1	?	4%	5%	3%	9
CC(C)NC(=S)N/N=C/c1c[nH]c2ccccc12	-3%	7%	-1%	6%	-13
CCc1ccccc1N1C[C@@]23C=C[C@@H](O2)C(C(=O)OCC(C)C)[C@H]3C1=O (stereo not given in full)	11%	-2%	-5%	-7%	9
NC12CCc3c(no[n+]3[O-])C1(O)CC(c1ccccc1)=[N+]2[O-] (stereo not given)	-2%	-8%	-5%	-6%	-2
CCCCOC(=O)CCc1c(C)[nH]c(=S)[nH]c1=O	-22%	2%	11%	5%	-3
Oc1ccccc1Nc1nc(NCC2CCCO2)c2ccccc2n1 (stereo not given)	8.8µM*	1%	?	4%	-9
Cc1ccc(C(=O)C(NC(=O)c2ccco2)Nc2sc3c(c2C(N)=O)CCCC3)cc1 (stereo not given)	25µM*	-11%	-7%	-3%	-6
COc1ccc(N2C(=O)CC(Nc3ccc(C)cc3)C2=O)cc1 (stereo not given)	-18%	-4%	1%	2%	0
COc1ccc(N2C(=O)CC(Nc3ccc(N4CCOCC4)cc3)C2=O)c(OC)c1 (stereo not given)	?	-4%	?	4%	10
O=C1CC(N2CCN(c3ccc(O)cc3)CC2)C(=O)N1c1ccc2c(c1)OCO2 (stereo not given)	16µM*	3%	12%	-6%	0
Cc1nc2ncccn2c1-c1csc(Nc2ccc(O)cc2)n1	22µM*	0%	-4%	-1%	-3
Cc1ccc(C(=O)NNc2c3ccccc3nc3ccccc23)cc1	?	6%	/	0%	29
COc1ccc(NCC(=O)Nc2ccc(Cl)cc2C)c(OC)c1	16µM*	9%	-4%	9%	-17
SMILES	GAA glycogen	aGlu spleen mod	GAA inh	GLA spleen mod	GLA inh pH 4.5
COc1cccc(CNc2ccc(S(=O)(=O)Nc3nccs3)cc2)c1O	5.6µM*	3%	-6%	9%	11
O=C(c1ccc2c(c1)OCO2)N1CCN(c2ccccc2)CC1	7%	4%	-6%	4%	-6
Cc1cc(Nc2nc3c(c(=O)n(C)c(=O)n3C)n2C)n(-c2ccc(Cl)cc2)n1	25µM*	2%	-19%	-2%	-6
COc1cc(/C=N/NC(=S)NCCN2CCOCC2)ccc1O	25µM*	0%	9%	12%	2
Cc1ccc(-c2[nH]c(=O)n3ccncc23)s1	40µM*	1%	-7%	9%	-8
CC(C)(C)c1ccc(CNC(=O)c2ccc3c(c2)NC(=O)CO3)cc1	5%	/	-5%	-1%	4
CC(C)Cn1c(O)c(N=NC(=O)c2cccc(S(=O)(=O)N3CCCCC3)c2)c2ccccc21	1%	2%	-16%	-8%	-7
CCCN1CCCc2cc(CN(CCCN3CCOCC3)C(=O)Nc3ccc(OCC)cc3)ccc21	3.5µM*	0%	?	-6%	-7
Cc1cc(Nc2ccccc2)n(-c2ccc(Br)cc2)n1	?	-10%	-4%	-5%	-1
Cc1ccc(-c2nc3ncccn3c2NC2CCCC2)o1	14µM*	-3%	5%	6%	-7
